Compound activity (PubChem)
ELG1 repair inh: inhibitors of ELG1-dependent DNA repair in HEK293T cells | HEK293T ELG1-luciferase reporter, luminescence, 16 h; DNA damage induced by 5-fluorouridine | Potency, µM (titrated, usually from 46.1 µM), without a hit: top-dose activity change, negative = inhibition, hits mostly inhibitors | 330,000 tested, 2.3% active | AID 504467; further: potency means the concentration at half of the fitted maximal effect; nearly all actives have a fitted effect of over 55% in size
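Luminescence from the luciferase reporter, measured 30 min after ONE-Glo reagent at room temperature, was the read-out. Beforehand, 2,000 cells per well were exposed for 16 hr at 37 °C to 5-fluorouridine together with compound or vehicle.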
IL1B secr inh: blocks inflammasome-driven IL-1 beta release; THP-1 LPS/ATP IL-1B secretion, AlphaLISA, 16 h; hits give low values; activity change, % at 57.5 µM; 360,000 tested, 4.7% active; in the data active means activity change below about -50%; inconclusive means mostly about -30% to -49%
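THP-1 cells pretreated 1 hr with compounds (up to 57.5 uM final), then stimulated with LPS (250 ng/mL final) plus ATP (1.25 mM final); secreted IL-1B measured by AlphaLISA after 16 hr, decreased signal indicating inhibition.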
DT40 TDP1 no CPT: qHTS for Inhibitors of human tyrosyl-DNA phosphodiesterase 1 (TDP1): qHTS in cells in absence of CPT. DT40 Tdp1-/- hTDP1 cells, no CPT, ATP luminescence, 48 h. Potency, µM (titrated, usually from 46.2 µM), without a hit: at the top dose activity change, negative = growth inhibition, actives largely listed as inhibitors. 420,000 tested, 15% active. AID 686978, 2013; further: potency means the concentration at half of the fitted maximal effect; nearly all actives have a fitted effect of over 55% in size
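Chicken DT40 Tdp1-/- cells stably complemented with human TDP1 were seeded at 400 cells/well with DMSO in place of 20 nM camptothecin. After compound pinning, cells grew at least 48 hr at 37 °C; viability read by CellTiter-Glo luminescence.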
Giardia kill: kills Giardia lamblia | Giardia lamblia trophozoite viability | activity change, % at 7.66 µM, hits read low | 340,000 tested, 0.15% active; in the data active means activity change below about -80%; inconclusive means between about -30% and that limit;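 further: parasites exposed to compound for two days anaerobically before the ATP read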
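Anaerobic 48 hrs incubation at 37 deg C of 100 trophozoites/well with test compounds; ATPLite 1-Step luminescence, 15-30 min RT, reports cellular ATP as viability.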
TDP1 inh: inhibitors of human tyrosyl-DNA phosphodiesterase TDP1; Q9NUW8; recombinant TDP1, AlphaScreen DNA substrate cleavage; Potency, µM (highest dose often 130 µM), for the others: at the highest dose activity change, negative = inhibition, hits mostly inhibitors; 350,000 tested, 0.28% active; AID 485290; further: potency means the concentration at half of the fitted maximal effect; nearly all actives have a fitted effect of over 40% in size
Target sequence (Q9NUW8 whole entry, looked up): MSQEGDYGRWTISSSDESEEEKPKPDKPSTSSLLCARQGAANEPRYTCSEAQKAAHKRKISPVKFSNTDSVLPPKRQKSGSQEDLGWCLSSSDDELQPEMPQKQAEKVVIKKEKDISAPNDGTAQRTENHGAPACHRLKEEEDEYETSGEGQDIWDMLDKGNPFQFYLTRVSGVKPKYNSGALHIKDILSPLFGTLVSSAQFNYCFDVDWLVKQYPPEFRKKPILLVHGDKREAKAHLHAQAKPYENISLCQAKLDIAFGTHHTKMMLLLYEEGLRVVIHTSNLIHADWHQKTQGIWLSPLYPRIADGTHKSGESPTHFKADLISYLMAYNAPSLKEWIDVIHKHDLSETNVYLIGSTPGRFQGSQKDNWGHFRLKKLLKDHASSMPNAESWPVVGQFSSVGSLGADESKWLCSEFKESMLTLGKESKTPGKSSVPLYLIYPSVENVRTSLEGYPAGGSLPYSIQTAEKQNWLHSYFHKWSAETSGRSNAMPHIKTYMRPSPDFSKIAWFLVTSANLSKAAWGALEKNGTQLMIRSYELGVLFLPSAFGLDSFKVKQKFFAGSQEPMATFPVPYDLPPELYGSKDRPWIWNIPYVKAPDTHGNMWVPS
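Signal: AlphaScreen proximity between streptavidin donor and anti-FITC acceptor beads on intact substrate. Reaction: Tdp1 1 nM, substrate 15 nM final, 5 min RT after 15 min compound preincubation.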
DT40 TDP1 CPT: growth inhibition of DT40 Tdp1-/-;hTDP1 cells with camptothecin (screen for TDP1 inhibitors); chicken DT40 Tdp1-/-;hTDP1 cells + 20 nM CPT, ATP luminescence, 48 h; Potency, µM (highest dose often 46.2 µM), for the others: top-dose activity change, negative = growth inhibition, usual class: inhibitors; 420,000 tested, 12% active; further: potency means the concentration at half of the fitted maximal effect; nearly all actives have a fitted effect of over 55% in size
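Chicken DT40 Tdp1-/- cells complemented with human TDP1, 400 cells/well, exposed to compounds plus 20 nM camptothecin for at least 48 h at 37 C; viability read as ATP content by CellTiter-Glo luminescence.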
An asterisk follows results filed as active; i = inactive; ? = inconclusive; · = no result given; [ ] = another dose, or the depositor's remark. Only some compounds are listed: those with a hit (about 19% of all), similar ones and a draw of the others. Unless noted, the call rests on the fitted dose curve; in most records, active means well fitted curve in the direction sought with a large enough effect; inconclusive means small, poorly fitted or top-dose-only effect, or another doubt; inactive means no such curve, though single readings can be large; an effect the other way counts as inactive or inconclusive. On the % scale 0 is the no-effect control and ±100 the full control effect.

SMILES | ELG1 repair inh | IL1B secr inh | DT40 TDP1 no CPT | Giardia kill | TDP1 inh | DT40 TDP1 CPT
CCOc1ccc(NC(=O)c2ccccc2NC(=O)CNC2CCCC(C)C2C)cc1 (stereo not drawn) | 0% | 19 | 7.3µM* | 53 | 0% | 15µM*
CCOc1ccc(Cn2c(CNS(=O)(=O)c3c(C)cc(C)cc3C)nc3cccnc32)cc1 | · | · | 18µM* | · | 7% | ?
Cc1ccc(-n2nc3c(N4CCC(C(=O)N5CCN(C)CC5)CC4)nnc(C)c3c2C)cc1 | -5% | -18 | -13% | 2 | 4% | -21%
Cc1cc(=O)oc2c3c(cc(OCC(=O)NCCCn4ccnc4)c12)OC(C)(C)CC3 | 15% | 2 | ? | -22 | · | ?
CC(Sc1nnc(Cc2cccs2)n1C1CCCCC1)C(=O)NCc1ccco1 (stereo not drawn) | -20% | -3 | 15µM* | 6 | -4% | 15µM*
CCc1ccc2[nH]c3nc(SCCN4CCOCC4)nnc3c2c1 | 26µM* | 11 | 23µM* | -25 | · | ?
CC(C)N(CC(O)COc1ccc(CC(N)=O)cc1)CC(O)COc1ccc(CC(N)=O)cc1 (stereo not drawn) | -5% | 19 | ? | -7 | · | -3%
COc1cccc2c(=O)n(CC(=O)Nc3ccccc3)ccc12 | 27% | 6 | -20% | -17 | 0% | 4%
CCCn1c(=O)c2sccc2n2c(CCCC(=O)Nc3ccc(Oc4ccccc4)cc3)nnc12 | · | · | 15µM* | · | 5% | 10µM*
CCn1c(CNC(=O)c2ccccc2OC)nnc1SCC(=O)c1ccc(F)cc1 | 5% | 15 | 7% | -4 | 7% | 5%
CCS(=O)(=O)N1CCN(c2ccc(Cl)cc2[N+](=O)[O-])CC1 | 9% | -2 | ? | 35 | 0% | -28%
O=C(CCSc1ccccc1)Nc1nc2c(s1)CCCC2 | ? | -4 | 10µM* | 4 | 5% | ?
CCC/C=C/c1ccc(CN2C(C)C(=O)N(Cc3cn(CCC4OCCCO4)nn3)CCS2(=O)=O)cc1 (stereo not drawn) | · | -24 | 13µM* | · | · | ?
N#CCC(=O)Nc1ccc(C(=O)OCC(=O)c2ccc3c(c2)OCCO3)cc1 | ? | 17 | 18µM* | 2 | 11% | ?
CC1=C(CCC(=O)O)c2cc3nc(cc4[nH]c(cc5[nH]c(cc1n2)c(C)c5C(C)O)c(C)c4C(C)O)C(C)=C3CCC(=O)O (stereo not drawn) | · | · | 17% | · | 16µM* | 23%
Cc1ccc(OC(C)C(=O)Nc2ccncc2)cc1C (stereo not drawn) | ? | -10 | ? | -11 | · | ?
COc1cc(-c2nnc(SCc3cc(=O)oc4cc(O)c(O)cc34)o2)cc(OC)c1OC | ? | 72 | -13% | -11 | · | -1%
O=C(O)c1ccc(/C=C/c2nc3sc4c(c3c(=O)[nH]2)CCC4)cc1 | -5% | 26 | 3% | -9 | 50µM* | 6%
CC1(OC(=O)C2CCCC2)C(=O)C=C2C=C(c3ccsc3)N(Cc3ccccc3)C=C2C1=O (stereo not drawn) | 1% | 25 | 18µM* | 4 | 13%[21 µM] | ?
Cc1ccc(NC(=O)CSc2nnc(COc3ccc(C#N)cc3)n2-c2ccccc2)cc1C | 23µM* | -3 | ? | -13 | -5% | ?
C=CC[C@@H](CC(=O)NCCO)C(=O)NCCOC(=O)[C@@H](CC=C)Cc1ccc(F)cc1 | -5% | 27 | -10% | 3 | 1% | -11%
CCN1CNC(=S)N(CCc2ccccc2)C1 | ? | -1 | 8% | 2 | 1% | 1%
COc1ccc(/C=C2\C(=O)c3ccccc3OC2c2ccccc2)cc1 (stereo not drawn) | 23µM* | 17 | ? | -20 | 6% | ?
Cc1cc(NC(=O)C2CCN(S(=O)(=O)c3ccc(Br)s3)CC2)ccc1Br | · | · | 16µM* | · | -2% | ?
CCN1CCN(C(=O)c2ccccc2Nc2ccc(SC(F)F)cc2)CC1 | -2% | ? | -22% | 2 | -3% | -9%
SMILES | ELG1 repair inh | IL1B secr inh | DT40 TDP1 no CPT | Giardia kill | TDP1 inh | DT40 TDP1 CPT
CCCC(=O)Nc1ccc2oc(-c3ccncc3)nc2c1 | 4% | -29 | -18% | 3 | 10% | -7%
COc1cc(C(=O)NCC(c2cccs2)N(C)C)cc(Cl)c1OC(C)C (stereo not drawn) | ? | -6 | 21µM* | 3 | -5% | ?
Cc1ccc(-c2nc3ccccn3c2Nc2ccccc2)o1 | 2% | -16 | ? | -6 | 3% | -21%
C=CCc1c(C)nc2c(OC)cccc2c1Cl | ? | 16 | ? | -4 | 1% | ?
O=C(Nc1cccc(F)c1)N1CCN(C(=O)c2ccco2)CC1 | 5% | -18 | 15% | 24 | 1% | -6%
COc1ccc(CCNC(=O)C2CCN(Cc3nc(-c4ccccc4C)oc3C)CC2)cc1OC | ? | -29 | 16µM* | -15 | 5% | 23µM*
Cc1cccnc1-c1cccc2c1OC(CNC(=O)C(=O)c1ccccc1)C2 (stereo not drawn) | · | · | -28% | · | · | ?
COCCn1nnnc1C(c1cc2cc(OC)ccc2[nH]c1=O)N1CCC(Cc2ccccc2)CC1 (stereo not drawn) | ? | ? | 23µM* | -9 | 6% | 15µM*
COc1ccc(-n2c(=O)c3c4c(sc3n(Cc3ccc(F)cc3)c2=O)CN(C(C)=O)CC4)c(OC)c1 | · | · | 13µM* | · | 4% | 21µM*
O=C(CC1C[C@H](C(=O)N2CCCCC2)[C@@]2(CCc3ccccc3)c3[nH]c4ccccc4c3CCN2C1=O)NCCc1ccccn1 (stereo partly drawn) | · | ? | 16µM* | 4 | · | 23µM*
O=C(COC(=O)CC(c1ccccc1)c1ccccc1)Nc1c(F)cccc1F | ? | · | · | · | 0% | ·
COc1cc2cc(C(=O)N3CCOCC3)cc(-c3ccc(C)cc3)c2cc1OC | 15µM* | ? | -7% | 17 | · | -22%
Cc1[nH]c2ccccc2c1/C=C/c1nc2ccccc2c(=O)n1-c1ccc([N+](=O)[O-])cc1 | ? | 0 | 2.1µM* | 6 | -1% | ?
COC(=O)[C@H](C)N(Cc1ccc(Cl)c(Cl)c1)S(=O)(=O)CCN1CCN(c2ccccc2)CC1 | ? | -2 | 18µM* | 1 | 1%[56.1 µM] | ?
O=C(CCl)Nc1ccc(S(=O)(=O)NC2=NCCCCC2)cc1 | ? | -96* | 13µM* | -23 | 0% | 18µM*
O=C(Nc1ccccc1Cl)c1cnccn1 | ? | -6 | 5% | 5 | 0% | 6%
CC1=C(C(=O)NC2CCCc3c2cnn3-c2cc(F)cc(F)c2)OCCO1 (stereo not drawn) | 7% | i | ? | -6 | 5% | -12%
Cc1nc2ccc(C(=O)N3c4ccccc4N=C(c4ccc(C(F)(F)F)cc4)C3C(=O)NC(C)(C)C)cc2[nH]1 (stereo not drawn) | · | 37 | 15µM* | · | · | ?
CCOc1ccccc1NC(=O)CC(c1ccc(F)cc1)N1Cc2ccccc2C1=O (stereo not drawn) | · | · | 16µM* | · | 0% | 16µM*
CCCc1nc2ccccc2c(C(=O)OCC(=O)N2CCc3ccccc32)c1CC | 16µM* | 13 | 12µM* | 4 | 0% | 18µM*
